In PubChem BioAssay AID1159580 (chemical genetic matrix, 2015):
The campaign covered roughly 5,500 compounds. About 2,000 (36%) were called active. Another 18% or so got no clear call; they are omitted. Rule as the data show it: active = normalized growth mostly below about 0.91 (no sharp cut-off); inconclusive = no clear call, values can overlap the other calls; inactive = mostly above about 0.92. The list shows a part of the results.

Assay: chemical genetic growth profiling, strain panel (AID 1159580);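 also: tested at 20 µM; growth read once vehicle control cultures reached saturation at 30 °C; 1 = growth at the plate median or of vehicle wells; lower values mean less growth of the strain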
Conditions: growth OD

Measured: normalized growth

O=c1c(-c2cc(O)c(O)c(O)c2)coc2cc(O)c(O)c(O)c12
active: S. cerevisiae deletion strains, locus YJR043C, strain POL32, stronger effect = lower value 0.752 | S. cerevisiae deletion strains, locus YKL190W, strain CNB1, stronger effect = lower value 0.86 | S. cerevisiae deletion strains, locus YLR039C, strain RIC1, stronger effect = lower value 0.626 | S. cerevisiae deletion strains, locus YLR058C, strain SHM2, stronger effect = lower value 0.377 | S. cerevisiae deletion strains, locus YLR342W, strain FKS1 (second series), stronger effect = lower value 0.648 | S. cerevisiae deletion strains, locus YLR357W, strain rsc2, stronger effect = lower value 0.753 | S. cerevisiae deletion strains, locus YLR371W, strain rom2, stronger effect = lower value 0.885 | S. cerevisiae deletion strains, locus YLR418C, strain cdc73, stronger effect = lower value 0.797 | S. cerevisiae deletion strains, locus YML016C, strain PPZ1, stronger effect = lower value 0.853 | S. cerevisiae deletion strains, locus YML032C, strain rad52, stronger effect = lower value 0.905 | S. cerevisiae deletion strains, locus YML120C, strain ndi1, stronger effect = lower value 0.747 | S. cerevisiae deletion strains, locus YMR058W, strain fet3, stronger effect = lower value 0.761 | S. cerevisiae deletion strains, locus YMR231W, strain pep5, stronger effect = lower value 0.821 | S. cerevisiae deletion strains, locus YNL067W, strain RPL9B, stronger effect = lower value 0.841 | S. cerevisiae deletion strains, locus YNL153C, strain GIM3, stronger effect = lower value 0.582 | S. cerevisiae deletion strains, locus YNL209W, strain ssb2, stronger effect = lower value 0.804 | S. cerevisiae deletion strains, locus YNR052C, strain pop2, stronger effect = lower value 0.695 | S. cerevisiae deletion strains, locus YOL147C, strain pex11, stronger effect = lower value 0.865 | S. cerevisiae deletion strains, locus YOR061W, strain CKA2, stronger effect = lower value 0.87 | S. cerevisiae deletion strains, locus YOR069W, strain VPS5, stronger effect = lower value 0.926 | S. cerevisiae deletion strains, locus YOR106W, strain vam3, stronger effect = lower value 0.686 | S. cerevisiae deletion strains, locus YOR144C, strain elg1, stronger effect = lower value 0.915 | S. cerevisiae deletion strains, locus YOR270C, strain vph1, stronger effect = lower value 0.572 | S. cerevisiae deletion strains, locus YOR290C, strain snf2, stronger effect = lower value 0.344 | S. cerevisiae deletion strains, locus YPL051W, strain arl3, stronger effect = lower value 0.817 | S. cerevisiae deletion strains, locus YPL078C, strain atp4, stronger effect = lower value 0.856 | S. cerevisiae strains, strain wild type, stronger effect = lower value 0.78
inactive: S. cerevisiae deletion strains, locus YJL187C, strain SWE1, stronger effect = lower value 0.975 | S. cerevisiae deletion strains, locus YJR075W, strain HOC1, stronger effect = lower value 0.929 | S. cerevisiae deletion strains, locus YKL009W, strain mrt4, stronger effect = lower value 1.07 | S. cerevisiae deletion strains, locus YKL068W, stronger effect = lower value 1.01 | S. cerevisiae deletion strains, locus YKL085W, strain MDH1 (second series), stronger effect = lower value 1.02 | S. cerevisiae deletion strains, locus YKL085W, strain MDH1, stronger effect = lower value 1.02 | S. cerevisiae deletion strains, locus YKL160W, strain elf1, stronger effect = lower value 0.952 | S. cerevisiae deletion strains, locus YKR001C, strain vps1, stronger effect = lower value 0.987 | S. cerevisiae deletion strains, locus YKR026C, strain gcn3, stronger effect = lower value 0.995 | S. cerevisiae deletion strains, locus YKR091W, strain srl3, stronger effect = lower value 1.02 | S. cerevisiae deletion strains, locus YLL001W, strain dnm1, stronger effect = lower value 0.965 | S. cerevisiae deletion strains, locus YLL026W, stronger effect = lower value 1.01 | S. cerevisiae deletion strains, locus YLL041C, strain sdh2, stronger effect = lower value 1 | S. cerevisiae deletion strains, locus YLR027C, strain aat2, stronger effect = lower value 0.974 | S. cerevisiae deletion strains, locus YLR102C, strain apc9, stronger effect = lower value 1 | S. cerevisiae deletion strains, locus YLR221C, strain rsa3, stronger effect = lower value 0.981 | S. cerevisiae deletion strains, locus YLR258W, strain gsy2, stronger effect = lower value 0.988 | S. cerevisiae deletion strains, locus YLR262C, strain YPT6 (second series), stronger effect = lower value 0.889 | S. cerevisiae deletion strains, locus YLR262C, strain YPT6, stronger effect = lower value 0.758 | S. cerevisiae deletion strains, locus YLR268W, strain sec22, stronger effect = lower value 0.898 | S. cerevisiae deletion strains, locus YLR320W, strain mms22, stronger effect = lower value 0.941 | S. cerevisiae deletion strains, locus YLR330W, strain CHS5, stronger effect = lower value 0.93 | S. cerevisiae deletion strains, locus YLR342W, strain FKS1, stronger effect = lower value 0.954 | S. cerevisiae deletion strains, locus YLR370C, strain arc18, stronger effect = lower value 0.911 | S. cerevisiae deletion strains, locus YLR384C, strain iki3, stronger effect = lower value 1 | S. cerevisiae deletion strains, locus YML124C, strain tub3, stronger effect = lower value 0.99 | S. cerevisiae deletion strains, locus YMR078C, strain ctf18, stronger effect = lower value 0.994 | S. cerevisiae deletion strains, locus YMR125W, strain sto1, stronger effect = lower value 1.06 | S. cerevisiae deletion strains, locus YMR129W, stronger effect = lower value 1.03 | S. cerevisiae deletion strains, locus YMR205C, strain PFK2, stronger effect = lower value 0.961 | S. cerevisiae deletion strains, locus YMR223W, strain ubp8, stronger effect = lower value 0.94 | S. cerevisiae deletion strains, locus YMR307W, strain GAS1, stronger effect = lower value 0.638 | S. cerevisiae deletion strains, locus YNL071W, strain lat1, stronger effect = lower value 1.01 | S. cerevisiae deletion strains, locus YNL233W, strain BNI4, stronger effect = lower value 0.876 | S. cerevisiae deletion strains, locus YNL248C, strain rpa49, stronger effect = lower value 0.935 | S. cerevisiae deletion strains, locus YNL250W, strain rad50, stronger effect = lower value 0.998 | S. cerevisiae deletion strains, locus YNL271C, strain bni1, stronger effect = lower value 0.986 | S. cerevisiae deletion strains, locus YNL298W, strain CLA4, stronger effect = lower value 0.974 | S. cerevisiae deletion strains, locus YNL307C, strain MCK1, stronger effect = lower value 0.986 | S. cerevisiae deletion strains, locus YNL322C, strain KRE1 (second series), stronger effect = lower value 1.01 | S. cerevisiae deletion strains, locus YNR049C, strain mso1, stronger effect = lower value 1.01 | S. cerevisiae deletion strains, locus YOL012C, strain htz1 0.414 | S. cerevisiae deletion strains, locus YOR001W, strain rrp6, stronger effect = lower value 0.949 | S. cerevisiae deletion strains, locus YOR070C, strain gyp1, stronger effect = lower value 0.978 | S. cerevisiae deletion strains, locus YOR080W, strain dia2, stronger effect = lower value 0.975 | S. cerevisiae deletion strains, locus YOR083W, strain WHI5, stronger effect = lower value 0.903 | S. cerevisiae deletion strains, locus YOR136W, strain idh2, stronger effect = lower value 0.987 | S. cerevisiae deletion strains, locus YOR184W, strain ser1, stronger effect = lower value 0.88 | S. cerevisiae deletion strains, locus YOR265W, strain rbl2, stronger effect = lower value 1 | S. cerevisiae deletion strains, locus YOR316C, strain cot1, stronger effect = lower value 1 | S. cerevisiae deletion strains, locus YPL055C, strain LGE1, stronger effect = lower value 0.783 | S. cerevisiae deletion strains, locus YPL106C, strain sse1, stronger effect = lower value 0.91 | S. cerevisiae deletion strains, locus YPL240C, strain hsp82, stronger effect = lower value 0.988 | S. cerevisiae deletion strains, locus YPL241C, strain CIN2, stronger effect = lower value 0.948 | S. cerevisiae deletion strains, locus YPR119W, strain clb2, stronger effect = lower value 1.02 | S. cerevisiae deletion strains, locus YPR141C, strain kar3, stronger effect = lower value 1 | S. cerevisiae deletion strains, locus YPR163C, strain tif3, stronger effect = lower value 0.998 | S. cerevisiae deletion strains, locus YPR167C, strain met16, stronger effect = lower value 1.01 | S. cerevisiae deletion strains, strain wtn01, stronger effect = lower value 0.934
